Results: the OligoGym collection

biological target: HSPA1A; test: pooled miR-30 sensor sort-seq; sequence = guide strand; conditions: shRNA
Further: reference of the scale not given here.

Point of comparison: TTCAACATTGCAAACACAGGAA, sensor-assay potency score (higher = more potent) 0.422. Against it:
- TAAAAAGAAGAAATAGTCGTAA — lower, 0.289
- TTCTTCTTGTCGGCCTCGCTGA — lower, -0.634
- TTAAAAAGAAGAAATAGTCGTA — higher, 0.533
- TTGTCGGCCTCGCTGATCTTGC — lower, -1.46
- TACTAGGAAATGCAAAGTCTTG — lower, -1.4
- TGCAAAGTCTTGAAGCTCCAAA — lower, -0.87
- TCAACATTGCAAACACAGGAAA — lower, -1.05
- TTGTCCAGCACCTTCTTCTTGT — lower, 0.221

biological target: HSPA1L; test: as above; conditions: shRNA

Point of comparison: TAGGGTTACACATCTGCTCCAA, sensor-assay potency score (higher = more potent) 0.367. Against it:
- TTCTCTTATGATCAAACTCATC — lower, -1.68
- TTGGTTGTCAGAGTAGGTGGTG — lower, 0.316
- TTAGTCAATACCATCGAAGAGA — lower, -1.19
- TAAGTCCAGCAATCACACCTGC — lower, -0.0929
- TTTCTCAGCATCCAGAACCATG — lower, -1.49
- TTCTTAGCACATTAAGTCCAGC — lower, -0.826
- TTTATATTTCTCAGCATCCAGA — lower, -0.719
- TAGAGTTTTGTGATGATAGGGT — higher, 0.798
- AACTTAGTCAATACCATCGAAG — lower, -0.727
- TAATCTTGCCCTTCAAACCTTC — lower, -0.52
- TTTATCAGACTCACTAATCTTG — lower, 0.0614

biological target: IBTK; test: as above; conditions: shRNA

Point of comparison: TAACACAGACTGTAGCTCCATC, sensor-assay potency score (higher = more potent) -0.515. Against it:
- TTATCTTGAATATACAGACTAA — higher, -0.465
- TTGAGCTTGATTACTTTTGTAA — higher, 0.24
- TAAGCCAATCTAACACTCCTTT — higher, 0.0727
- TAAACAGCTTCTCTAGTCCATA — lower, -1.24
- TCTTCTTGCACTGATAGTCTGC — higher, -0.142
- TAATACAACAGTATGATCCTTA — higher, 1.02
- TTCTTGAACATAGTTTCCGAAT — lower, -1.25
- TTGCACTATACATTGCTGCAAA — lower, -0.722
- TAGCATAGCAGCATTCTTCAGG — higher, -0.0417
- TTTGCTTTCTTGAACATAGTTT — higher, -0.494
- TAAACTGTAAACAAGACAGTTT — higher, -0.0719

biological target: ICAM4; test: as above; conditions: shRNA

Point of comparison: TTCATAGCTAGGCACTTGCATA, sensor-assay potency score (higher = more potent) -1.17. Against it:
- TTGTAGGCGGTGATCCTGGAGG — higher, -1.08
- TTGAGCTGCACTGACTTCCCCG — higher, 0.304
- TGCACAGCCACGAACTCCGGGC — lower, -1.29
- TATTCCTCTTTTTCTCGCTCAG — higher, -0.694
- TTTGTAGGCGGTGATCCTGGAG — higher, -0.0996
- TAGGCGGTGATCCTGGAGGTGG — lower, -1.35
